Paper PMC5540273 (PLoS ONE, 2017)

test system: T1, DLK; details: concentration: 1 μM, replicates: in singlicate; n = 1
T1 construct: gene MAP3K12
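Note: KINOMEscan kinase panel screen.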

SMILES	%Inh [%]
CN1C(=O)C(Nc2ccccc2)=C(c2ccccc2)C1=O [SB-300079]	1
CCC(=O)c1c(-c2ccccc2)c2cc(Cl)ccc2c(=O)n1Cc1ccc(C(=O)O)cc1	0
COc1cc(Nc2nccc(N3CCC(NC(=O)C(C)c4ccc(Cl)cc4)C3)n2)cc(OC)c1OC (stereo not drawn) [GSK1379757]	29
O=C(NCc1cccs1)c1cc(C(=O)c2c(Cl)cccc2Cl)c[nH]1 [GW823670]	0
Cl.c1ccc(Cn2cnc3cc(Nc4ncnc5ccccc45)ccc32)cc1 [GW272142]	6
COc1cc2ncn(-c3cc(OCc4ccc(S(C)(=O)=O)cc4)c(C(N)=O)s3)c2cc1OC [GW869979]	13
CCS(=O)c1ccc(-c2coc3ccc(-c4nnc(C)o4)cc23)cc1 (stereo not drawn)	30
O=C(Nc1n[nH]c2nc(-c3ccccc3)c(Br)cc12)C1CC1 [SB-708998]	17
Cl.NS(=O)(=O)c1cccc(Nc2cc(-c3ccc(F)cc3)n[nH]2)c1 [GW824645]	0
COC(=O)c1c(-c2ccccc2)c2cc(Br)ccc2c(=O)n1Cc1ccc(NC(=O)CCC(=O)O)cc1	0
CCCNC(=O)Nc1ccc(Oc2ncnc3ccn(C)c23)cc1	0
FC(F)(F)c1ccc(-c2ncn(CCCN3CCOCC3)c2-c2ccncc2)cc1 [SB-217780]	0
Cc1c(Cn2c(C)nn3c(=O)cc(N4CCO[C@H](C)C4)nc23)cccc1C(F)(F)F [GSK2373690]	0
COc1cccc(-n2cnc3c(N)ncnc32)c1 [SKF-97416]	17
Nc1nc(N)c2nc(-c3ccccc3)[nH]c2n1 [SKF-12778]	1
COc1ccc(CNC(=O)NC2CCN(c3ccnc(Nc4ccc(F)cc4)n3)C2)cc1 (stereo not drawn) [GSK1379706]	42
COc1cccc(C2=C(N(C)c3ccccc3)C(=O)NC2=O)c1 [SB-334865]	4
COc1ccc(-c2cc3c(C)nc(N)nc3n([C@H]3CC[C@H](OCCO)CC3)c2=O)cn1	0

SMILES	%Inh [%]
Nc1ncnc2c1ncn2-c1cccc2ccccc12 [SKF-97184]	0
Cc1ccc(-c2ccc3c(ccc4sc5c(c43)NC[C@@H](C)N=C5N(C)C)n2)cn1	0
COc1cccc(C2=C(Nc3cccc(C(=O)O)c3)C(=O)NC2=O)c1 [SB-390770]	0
Cc1nc(N(C)[C@H]2CN(C(=O)CC#N)CC[C@H]2C)c2cc[nH]c2n1	0
CN(C)c1cc(-c2ccc3c(N)n[nH]c3c2)nc(N)n1 [GSK2219329]	7
COc1ccc(-c2cc3c(C)nc(N)nc3n([C@H]3CC[C@H](O)CC3)c2=O)cn1	5
OCCCNc1nccc(-c2c(-c3cccc(C(F)(F)F)c3)nn3cc(C(F)(F)F)ccc23)n1 [GW630813]	37
O=C(Nc1n[nH]c2cc(-c3ccccc3F)ccc12)C1CC1 [SB-733371]	0
Nc1nc(-c2ccccc2F)c(-c2ccnc3ccccc23)s1 [GW560459]	36
Cn1c(=O)c(F)c(Nc2ccc(I)cc2F)c2c(=O)n(OC[C@H](O)CO)cnc21	0
Cc1cc(Nc2nc(-c3cccc(C)n3)nc3ccccc23)ccn1 [GW872411]	0
COc1cc2nccc(Nc3ccc(OCc4ccc(NC(C)=O)cc4)cc3)c2cc1OC.Cl [GW440135]	27
Cc1nnc(-c2ccc(C)c(-c3ccc(C(=O)O)cc3)c2)o1 [GW608005]	21
CCS(=O)(=O)c1ccc(OC)c(Nc2ncc(-c3ccc(F)cc3)o2)c1.Cl [GW591947]	25
CCc1ccc(-c2ccc3c(c2)-c2nn(C)cc2S(=O)(=O)N3C)cc1	0
CCC(=O)c1c(-c2ccccc2)c2cc(Cl)ccc2c(=O)n1Cc1cc(S(C)(=O)=O)n(CCC(C)(C)O)n1	0
C[C@@H]1CC[C@H](C(=O)NC2CCCCC2)CN1c1cc(-c2ccc3c(N)n[nH]c3c2)nc(N)n1 [GSK2291363]	31
O=c1cc(N2CCOCC2)nc2n(Cc3ccc(F)c(Cl)c3)ccn12 [GSK2297099]	6
